Shown are actives, neighbours in structure and some others; about 21% of the full set was active somewhere.
Cycloheximide cs = counter-screen for Shiga toxin inhibitors: cycloheximide protein synthesis inhibition. cell reporter, cycloheximide protein synthesis inhibition counterscreen. max response, %. 300,000 compounds, 12% hits. AID 2314; in the data active means max response mostly above about 13%, no sharp cut-off; inactive means mostly below about 14%; further: read at 38.3 µM for the half of the compounds with a filed dose; 0% is about no effect
Shiga inhibitor = Shiga toxin inhibition | Vero cells, Shiga toxin protein synthesis inhibition reporter | inhibition, % at 38.7 µM | 290,000 compounds, 9.2% hits | AID 2315; in the data active means inhibition mostly above about 28%, no sharp cut-off; inactive means mostly below about 43%; further: 0% is about no effect
HCV inh = inhibitors of hepatitis C virus infection; Huh7.5.1 HCVcc-Cre infection, luciferase reporter, 44 h; Potency, µM (titrated, usually from 41.8 µM), inactives show top-dose activity change, negative = inhibition, actives largely listed as inhibitors; 340,000 compounds, 3.4% hits; AID 651820; further: potency means the concentration at half of the fitted maximal effect; on the % scale 0 is the no-effect control and ±100 the full control effect
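After 44 h co-culture of compound, cells and HCVcc-Cre (~0.5 moi), substrate is added for 15 min at room temperature and luciferase measured over 15 sec. Cells were seeded at 1,000/well and pre-cultured 4 h.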
Pf growth 48h = inhibits P. falciparum growth in the first generation, 48 h; P. falciparum luciferase growth in erythrocytes, 48 h; Potency, µM (doses to about 28.7 µM), for the others: at the top dose activity change, negative = inhibition, actives largely listed as inhibitors; 310,000 compounds, 5.9% hits; AID 504832; further: potency means the concentration at half of the fitted maximal effect; on the % scale 0 is the no-effect control and ±100 the full control effect
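A one-generation exposure of luciferase-tagged malaria parasites in RPMI 1640/Albumax erythrocyte culture, 37 C and 5% CO2. Inhibition is inferred from decreased luminescence after adding detection reagent.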
AMA1-RON2 inh = AMA1-RON2 (P. falciparum) interaction inhibition; AlphaScreen AMA1-biotinylated RON2 peptide binding; Potency, µM (doses to about 58.2 µM), inactives show at the highest dose activity change, negative = inhibition, usual class: inhibitors; 360,000 compounds, 0.2% hits;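 further: potency means the concentration at half of the fitted maximal effect; 0% = vehicle wells and -100% = peptide control; nearly all actives have a fitted effect of over 45% in size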
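AMA1 (3D7) with his tag at 25 nM final met compounds first, then biotinylated RON2 peptide at 25 nM; detection used donor plus acceptor beads, 10 µg/mL apiece, read by AlphaScreen after 30 min at room temperature.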
Pf growth 96h = P. falciparum growth inhibition at 96 hours. P. falciparum luciferase reporter growth, 96 h. Potency, µM (top dose mostly 28.7 µM), inactives show at the top dose activity change, negative = inhibition, most hits filed as inhibitors. 320,000 compounds, 6.9% hits. AID 504834; further: potency means the concentration at half of the fitted maximal effect; on the % scale 0 is the no-effect control and ±100 the full control effect
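Delayed-death screen, second-generation endpoint: infected erythrocytes, 2% hematocrit, 0.05% parasitemia final; 96 hours at 37 C, 5% CO2; luciferase detection reagent; luminescence decrease equals reduced growth.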
* marks the source's active call; other numbers are inactive results; i = inactive; ? = inconclusive; · = not tested or not shown; + = active, no number; [ ] = dose if it differs, or a comment. Unless noted, the call rests on the fitted dose curve; in most records, active means well fitted curve in the direction sought with a large enough effect; inconclusive means small, poorly fitted or top-dose-only effect, or another doubt; inactive means no such curve, though single readings can be large; an effect the other way counts as inactive or inconclusive.

SMILES	Cycloheximide cs	Shiga inhibitor	HCV inh	Pf growth 48h	AMA1-RON2 inh	Pf growth 96h
Fc1ccc2nc(Nc3ccccc3)sc2c1	36*	118*	?	263%	-18%	i
Cc1nc(N)sc1C(=O)N/N=C/c1cccnc1	13	4	9%	-2%	10%	181%
COc1ccc(OC(C)C(=O)N(C)Cc2nc(-c3cccc(C)c3)no2)cc1 (configuration not stated)	-3	-3	?	1%	-8%	6%
C[C@H](NC(c1cccc2nc(O)c(O)nc12)P(=O)(O)O)c1ccc(Br)cc1 (some centres not stated)	-4	-8	·	·	·	·
O=C(NC1CC(=O)N(c2ccc3c(c2)OCCO3)C1)N1CCC(O)CC1 (configuration not stated)	·	·	20%	?	-3%	-1%
COc1cc(NC(=O)c2cc(OC)c(OC)c(OC)c2)cc(-n2cnnn2)c1	0	-3	-13%	16%	13%	35%
N#Cc1ccccc1NCc1ccccc1	-1	-8	16%	22%	3%	?
COc1ccc(S(=O)(=O)N(C)C)cc1NC(=O)c1ccc(OCC(=O)N2CCOCC2)c(OC)c1	·	·	22%	-17%	21%	-11%
COc1ccccc1/C=C/C=N/NC(=O)c1cnccn1	35*	64*	13%	27%	51%	?
NC(=O)CC(NC(=O)Cc1cccc2ccccc12)c1ccc(N2CCN(c3ccccn3)CC2)c([N+](=O)[O-])c1 (configuration not stated)	6	2	6%	-15%	1%	10%
Nc1ccccc1-n1nc2ccc3ccccc3c2n1	·	·	·	·	197%	·
O=C(NCCCC1CCCC1)C1CCC(=O)N(Cc2ccc(Cl)cc2)C1 (configuration not stated)	-6	8	?	?	-3%	1%
CCn1c(SCC(=O)O)nnc1-c1ccc(S(=O)(=O)N2CCCC2)cc1	-5	-7	10%	13%	14%	?
O=C(/C=C/c1ccccc1Cl)NCc1ccco1	43*	63*	-8%	?	-11%	?
COC(=O)c1cccc(C(=O)N2CCCC(Nc3ccc(C)c(C)c3)C2)c1 (configuration not stated)	2	-8	3%	0%	-11%	48%
CCOC(=O)N1CCC(N2Cc3cccc(C(=O)NCc4ccc(OC)cc4)c3C2=O)CC1	-2	-12	8%[0.335 µM]	7.4µM*	·	-1%
Cc1ccc(-n2nnc(-c3cc4ccccc4n3C)n2)cc1	27*	33*	-9%	227%	1%	?
COc1ccc(NC(=O)CN(C)C(=O)CNC(=O)Cc2cccc3ccccc23)cc1	1	-3	0%	0%	-13%	-1%
O=C(/C=C/c1ccc(O)cc1)c1ccc(NC2=C(N3CCCCC3)C(=O)c3ccccc3C2=O)cc1	59*	160*	10µM*	0.52µM*	-10%	0.17µM*
Cc1cccnc1C(NC(=O)C1CCN(Cc2ccc3ccccc3n2)CC1)c1ccc(Cl)cc1 (configuration not stated)	·	·	·	·	22%	·
COc1ccc(NC(=O)Nc2c(SC)nsc2SC)cc1	5	3	24%	10%	8%	?
CCC(C)(C)NC(=O)C(c1cccc(OC)c1OC)N(CCOC)C(=O)CCC(=O)Nc1cc(C)on1 (configuration not stated)	-1	-5	0%	3%	7%	10µM*
O=S(=O)(Nc1c(S(=O)(=O)c2ccccc2)c2nc3ccccc3nc2n1C1CCCCC1)c1ccccc1	1	-10	8%	3.7µM*	-8%	9.3µM*
Cc1ccc(S(=O)(=O)c2nc(-c3ccccc3)oc2N2CCC(C(N)=O)CC2)cc1	-2	11	19%	?	-8%	13µM*
COC(=O)c1cc(=O)n(-c2ccc(C(F)(F)F)cc2)[nH]1	6	3	23%	-23%	1%	-5%
SMILES	Cycloheximide cs	Shiga inhibitor	HCV inh	Pf growth 48h	AMA1-RON2 inh	Pf growth 96h
Cc1cccn2c(=O)c3cc(C(=O)NCc4ccco4)c(=N)n(C4CCCCC4)c3nc12	-5	28	?	9.3µM*	14%	20%
c1ccc(N(c2ccccc2)c2nc(N3CCOCC3)nc(N3CCOCC3)n2)cc1	-2	-19	·	·	·	·
CCn1nc(C)c(NC(=O)c2cnn3c(C(F)F)cc(-c4ccccc4)nc23)c1C	-2	-1	14µM*	?	-18%	?
CC(C)C(=O)Nc1nnc(CCc2ccccc2)s1	19*	30	-13%	-3%[0.00184 µM]	11%	3%
CN(C)c1ccc(C=c2c3cc(O)ccc3n3c2cc(-c2ccccc2)[n+]3C)cc1	·	·	?	·	14µM*	·
CCOc1ncccc1C(=O)OCC(=O)c1cc(C)n(Cc2ccco2)c1C	27*	67*	0%	·	-25%	73%
COc1ccc(C(=O)N/N=C(\c2ccccc2)c2ccccn2)cc1	16	53*	2.8µM*	2.6µM*	27%	3.7µM*
CC(C)(C)OC(=O)N1CCC(NC(=O)c2ncn(Cc3ccccc3)c2C(=O)NC2CCN(C(=O)OC(C)(C)C)CC2)CC1	·	·	-20%	5.2µM*	-8%	?
CCOC(=O)C1=C(N)Oc2cc(O)ccc2C1c1cccc([N+](=O)[O-])c1 (configuration not stated)	-11	-13	?	-8%	-24%	-64%
COCCNC(=O)c1ccc2c(Cl)c3c(nc2c1)CCC3	46*	77*	-11%	110%	2%	23%
Cc1cccc(Oc2ccc(S(=O)(=O)N3CCCCC3)cc2N)c1	8	-21	13µM*	?	4%	8%
Fc1ccccc1NC(=S)N1CCOCC1	10	-6	16%	-3%	-1%	46%
O=C(NCCCn1ccnc1)C1CCN(S(=O)(=O)c2cc([N+](=O)[O-])ccc2Cl)CC1	·	·	22%	·	7%	·
COc1cccc(NS(=O)(=O)c2ccc3[nH]cc(C(=O)NCCN4CCOCC4)c(=O)c3c2)c1	-6	11	14%	13µM*	-1%	7%
O=C1CCN(S(=O)(=O)c2ccccc2)CCN1CCOCc1ccccc1	-2	-8	0%	-6%	15%	9.3µM*
N#C/C(=C\c1cc(Br)ccc1F)C(=O)NC1CC1	-1	-16	-1%	-2%	-6%	-11%
CCN1CC2=C(OC(N)=C(C#N)C2c2ccccc2)/C(=C\c2ccccc2)C1 (configuration not stated)	4	-8	?	10µM*	-4%	·
S=c1[nH]nc(-c2cc(-c3ccco3)[nH]n2)n1-c1ccccc1	-6	-11	0%	-1%	89%	-4%
Cc1ccc(S(=O)(=O)N2C[C@H]3C(=O)C[C@@H](c4ccccc4)N(S(=O)(=O)c4ccccc4[N+](=O)[O-])[C@H]3C[C@H]2c2ccccc2)cc1	·	·	·	·	-2%	·
CC(C)OCCCNC(=O)C1CCN(S(=O)(=O)N2CCCC2)CC1	-4	20	2%	-5%	-4%	?
COc1nc2ccccc2nc1OC	0	9	4%	43%	-2%	5%
CSc1nc(N2CCOCC2)c2c(c1C#N)CC(C)(C)OC2	-2	-7	-15%	7%	-7%	·
COc1ccc(OC)c(CC(=O)Nc2ccc3c(c2)c(=O)n(C)n3Cc2cccc(C(F)(F)F)c2)c1	·	·	·	·	1%	·
CCOC(=O)c1c(NC(=O)CCl)sc(CN(C)C)c1-c1ccccc1	-2	-11	?	13µM*	9%	?
COc1ccc(-c2cc(C(=O)NN)[nH]n2)cc1	22*	+	-18%	65%	-4%	32%
COc1cccc(OCCn2cc(C(C)=O)c3ccccc32)c1	12	·	?	9.3µM*	-1%	?
CC(OC(=O)c1ccc2c(=O)n3c(nc2c1)CCC3)C(=O)NC1CCCCC1C (configuration not stated)	2	-11	-19%	27%	1%	-5%

Source: PubChem BioAssay (National Center for Advancing Translational Sciences (NCATS))
